Common to all, as to assay: NCI-60 one-dose screen, 48 h (100 = growth as untreated, 0 = no growth, -100 = all killed)
Holding throughout (conditions): 10 µM unless noted

For test [1], the system named is NCI-H23 lung.
Test [2] relates to NCI-H226 lung.
Test [3] has as its system NCI-H322M lung.
In test [4] the test system is HOP-62 NSCLC.
For test [5], the system named is NCI-H460 lung.
Test [6] relates to HOP-92 NSCLC.
The test system of test [7] is NCI-H522 lung.
In test [8] the test system is A549/ATCC NSCLC.
Test [9] deals with 786-0 renal.
The test system of test [10] is COLO 205 colon.
Test [11] concerns DU-145 prostate.
The subject of test [12] is K-562 leukemia.
The subject of test [13] is MALME-3M melanoma.
The subject of test [14] is MDA-MB-231 breast.
In test [15] the test system is RXF 393 renal.
For test [16], the system named is SF-268 CNS.
For test [17], the system named is SF-295 CNS.
The test system of test [18] is SF-539 CNS.
Test [19] deals with UACC-257 melanoma.
The test system of test [20] is M14 melanoma.

The panel holds about 83,000 compounds, 20% with a hit somewhere; the sample as a whole holds those more often.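 In brief: 96-well plates, 48 h treatment, single concentration, percent growth endpoint.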 A number with no mark means an inactive call. Active and inactive are the calls of the source. The calls were made as follows: active = growth percent below 10; inactive = the rest.

With `CN(C)C(=S)Sc1ccc([N+](=O)[O-])cc1[N+](=O)[O-]`, the growth in test [1] is 44.4%; in [2] it was 49.6%; in test [3], 101%; in [4], 71.1%; in test [5], -41.6% (active); in test [6], 0.304% (active). Besides, the growth was -92.1% (active) in test [7]; 43.6% in [8]; 63.8% in test [9]; -22.7% (active) in test [10]; 64.7% in test [11]; 8.13% (active) in test [12]. Besides, the growth in [13] is -4.06% (active); in test [14] it was 44.3%; in test [15] it was -61.1% (active); in test [16] it was 52.8%; in test [17] it was 90.3%; in [18], 52.1%. Moreover, the growth is 41.4% in [19] and 8.95% (active) in test [20].

Turning to `Brc1ccc2c(c1)CN(C1CCCCC1)CO2`, the growth was 96.9% in [1]; 91.3% in test [2]; 124% in [3]; 100% in [4]; 102% in test [5]; 89.3% in test [6]. Further, the growth was 108% in test [7]; 110% in test [8]; 117% in test [9]; 116% in [10]; 111% in test [11]; 89.7% in test [12]. The growth in [13] is 115%; in test [14] it was 102%; in test [15], 107%; in test [16], 96.4%; in test [17], 104%; in test [18], 98.2%. Also, the growth is 120% in test [19] and 105% in test [20].

For the molecule `Cc1ccc(S(=O)(=O)Oc2ccc(Br)cc2Br)cc1`, the growth was 88% in test [1]; 85.5% in test [2]; 91.2% in test [3]; 76.6% in test [4]; 97.2% in [5]; 82.3% in test [6]. The growth is 82.1% in test [7]; 64% in test [8]; 86.6% in test [9]; 63.9% in [10]; 78.1% in test [11]; 18.5% in test [12]. For the same molecule, the growth in [13] is 92%; in [14], 85%; in [15], 87.9%; in [16], 76.5%; in test [17] it was 69.3%; in test [18], 81.6%. Also, the growth in [19] is 81.4%; in test [20] it was 78.8%.

On to `Cc1ncc(C(=O)Nc2ccc(CN3CCN(C)CC3)c(C(F)(F)F)c2)cc1C#Cc1c(N)ncc2ccc(C#N)cc12`, for which the growth is 35.8% in test [1]; 19.9% in [2]; 34.4% in test [3]; 16.5% in [4]; 43.4% in test [5]; -8.03% (active) in test [6]. Besides, the growth is 46.9% in test [7]; 34.4% in test [8]; -51% (active) in [9]; 7.77% (active) in test [10]; 27.7% in test [11]; 4.11% (active) in test [12]. The growth in [13] was -34.3% (active); in [14] it was -12.5% (active); in test [15], -45% (active); in test [16], 42.1%; in test [17], 74.4%; in [18] it was 48.4%. The growth in [19] is -1.39% (active); in test [20], -12% (active).

Regarding `CN(C)c1ccc(-c2ccc(-c3ccc(C(=N)N)cc3)s2)cc1`, the growth in test [1] is -46.4% (active); in test [2] it was 87.4%; in test [3] it was 40.2%; in [4], -33.2% (active); in test [5], -71.1% (active); in test [6] it was 24.5%. Moreover, the growth in test [7] was -50.3% (active); in test [8], -72.7% (active); in test [9] it was -63.9% (active); in test [10], -66.6% (active); in [11], -88.4% (active); in test [12], -4.45% (active). Further, the growth in test [13] is 88.1%; in test [14], -29.6% (active); in [15], 54.3%; in test [16] it was 82.9%; in test [17], 102%; in test [18], 89.9%. For the same molecule, the growth is 104% in test [19] and 99.8% in test [20].

With `Cn1cc(-c2nnc(-c3cn(C)c4ncc(Br)cc34)o2)c2ccccc21`, the growth is 90.4% in test [1]; 93% in test [2]; 97.7% in [3]; 82.5% in [4]; 98.2% in [5]; 77.1% in [6]. Besides, the growth in test [7] is 57.3%; in test [8] it was 87.4%; in test [9] it was 105%; in test [10], 76%; in test [11], 103%; in [12], 49.1%. The growth in test [13] was 75.2%; in [14], 75.3%; in test [15] it was 70.8%; in test [16] it was 89.1%; in [17], 89.3%; in [18], 92.1%. Moreover, the figures for the growth in [19] and in test [20] were 98.5% and 96.4%, respectively.

For the molecule `CCOC(=O)Nc1ccc2c(c1)/C(=N\NC(=S)NC)c1ccccc1-2`, the growth was 93.8% in [1]; 107% in [2]; 92.3% in [3]; 108% in test [4]; 65.1% in test [5]; 85.9% in test [6]. The growth in [7] is 68%; in test [8] it was 55.7%; in test [9] it was 64.4%; in test [10] it was 106%; in test [11], 88.9%; in test [12] it was 77.2%. For the same molecule, the growth in test [13] is 115%; in test [14], 65%; in test [15] it was 7.59% (active); in [16], 101%; in test [17], 46.8%; in test [18], 71.4%. Besides, the growth in test [19] is 107%; in test [20], 78.2%.

Consider `CCCSc1nc(N)nc2nc[nH]c12`, for which the growth in test [1] is 97.5%; in test [2] it was 103%; in test [3] it was 161%; in test [4] it was 95.7%; in test [5], 106%; in test [6], 91.9%. Also, the growth in test [7] is 88.4%; in test [8], 105%; in [9], 97.5%; in test [10], 113%; in test [11], 119%; in test [12], 90.5%. The growth was 249% in [13]; 104% in [14]; 107% in test [15]; 108% in test [16]; 120% in test [17]; 95.6% in test [18]. Also, the growth in test [19] was 105%; in test [20], 96%.

The record behind these values is PubChem BioAssay (NCI).
